# In the supplement of paper PMC8728848:
# Shown is part of a subset that was picked to be rich in the strongest signals.
# B1: AAA (Anguilla anguilla), Q7SIC1 (protein)
# chain: VIPEGYTQENVAVRGKATQSAQLRGEHAANSEASNAIDGNRDSNFYHGSCTHSSGQANPWWRVDLLQVYTITSVTITNRGDCCGERISGAEINIGQHLASNGVNNPECSVIGSMATGETKTFHCPAPMIGRYVVTYLPTSESLHLCEVEVNVDKPAAA
# Assays:
# Assay in all cases: glycan array binding signal (z-score within array); higher = stronger binding
# Settings in all cases: glycan notation: IUPAC condensed, linker removed
# [1] = target: Fuc(a1-2)Gal(b1-3)GalNAc(a1-3)[Fuc(a1-2)]Gal(b1-4)Glc
# How it was run: (§1)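 From the Consortium for Functional Glycomics database, 3228 arrays were curated, keeping only those whose protein sequence was available. Binding is given as a within-array Z-score averaged across arrays sharing a protein sequence and across linkers. Negative Z-scores can be read as non-binding.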
# [2] = target: Fuc(a1-2)Gal(b1-3)GalNAc(b1-4)[Neu5Ac(a2-3)]Gal(b1-4)Glc
# How it was run: as §1
# [3] = target: Fuc(a1-2)Gal(b1-3)GlcNAc(b1-3)Gal(b1-4)Glc
# How it was run: as §1
# [4] = target: Fuc(a1-2)Gal(b1-4)GlcNAc(b1-3)[Fuc(a1-2)Gal(b1-4)GlcNAc(b1-6)]GalNAc
# How it was run: as §1
# [5] = target: Fuc(a1-2)Gal(b1-4)GlcNAc(b1-6)GalNAc
# How it was run: as §1
# [6] = target: Fuc(a1-2)Gal(b1-4)[Fuc(a1-3)]GalNAc(b1-3)Gal(b1-4)[Fuc(a1-3)]GlcNAc
# How it was run: as §1
# Fuc(a1-2)GlcNAc = target: Fuc(a1-2)GlcNAc
# How it was run: as §1
# [7] = target: Fuc(a1-2)[Gal(a1-3)]Gal(b1-3)GlcNAc
# How it was run: as §1
# [8] = target: Fuc(a1-2)[Gal(a1-3)]Gal(b1-4)Glc
# How it was run: as §1
# Gal(a1-3)Gal(b1-4)GlcNAc = target: Gal(a1-3)Gal(b1-4)GlcNAc
# How it was run: as §1
# Gal(a1-6)Glc = target: Gal(a1-6)Glc
# How it was run: as §1
# [9] = target: Gal(b1-3)GalNAc(a1-3)[Fuc(a1-2)]Gal(b1-4)Glc
# How it was run: as §1
# [10] = target: Gal(b1-3)GalNAc(b1-3)Gal(b1-4)Glc
# How it was run: as §1
# [11] = target: Gal(b1-3)[Fuc(a1-4)]GlcNAc(b1-3)Gal(b1-3)[Fuc(a1-4)]GlcNAc
# How it was run: as §1
# [12] = target: Gal(b1-3)[Fuc(a1-4)]GlcNAc(b1-6)GalNAc
# How it was run: as §1
# [13] = target: Gal(b1-4)GlcNAc(b1-2)Man(a1-3)[GlcNAc(b1-4)][Gal(b1-4)GlcNAc(b1-2)Man(a1-6)]Man(b1-4)GlcNAc(b1-4)GlcNAc
# How it was run: as §1
# [14] = target: Gal(b1-4)GlcNAc(b1-2)Man(a1-6)Man(b1-4)GlcNAc(b1-4)GlcNAc
# How it was run: as §1
# [15] = target: Gal(b1-4)GlcNAc(b1-3)Gal(b1-4)GlcNAc(b1-3)Gal(b1-4)GlcNAc(b1-3)Gal(b1-4)GlcNAc(b1-3)Gal(b1-4)GlcNAc(b1-2)Man(a1-3)[Gal(b1-4)GlcNAc(b1-3)Gal(b1-4)GlcNAc(b1-3)Gal(b1-4)GlcNAc(b1-3)Gal(b1-4)GlcNAc(b1-3)Gal(b1-4)GlcNAc(b1-2)Man(a1-6)]Man(b1-4)GlcNAc(b1-4)[Fuc(a1-6)]GlcNAc
# How it was run: as §1
# [16] = target: Gal(b1-4)GlcNAc(b1-3)Gal(b1-4)GlcNAc(b1-3)[Gal(b1-4)GlcNAc(b1-3)Gal(b1-4)GlcNAc(b1-6)]GalNAc
# How it was run: as §1
# Gal3S(b1-4)Glc = target: Gal3S(b1-4)Glc
# How it was run: as §1
# [17] = target: Gal3S(b1-4)[Fuc(a1-3)]GlcNAc
# How it was run: as §1
# [18] = target: Gal3S(b1-4)[Fuc(a1-3)]GlcNAc6S
# How it was run: as §1
# Gal3S6S(b1-4)GlcNAc6S = target: Gal3S6S(b1-4)GlcNAc6S
# How it was run: as §1
# Gal6S(b1-4)GlcNAc6S = target: Gal6S(b1-4)GlcNAc6S
# How it was run: as §1
# GalNAc(b1-3)GalNAc = target: GalNAc(b1-3)GalNAc
# How it was run: as §1
# GalNAc(b1-4)Gal(b1-4)Glc = target: GalNAc(b1-4)Gal(b1-4)Glc
# How it was run: as §1
# GalNAc(b1-4)GlcNAc = target: GalNAc(b1-4)GlcNAc
# How it was run: as §1
# [19] = target: GalNAc(b1-4)GlcNAc(b1-3)GalNAc(b1-4)GlcNAc
# How it was run: as §1
# [20] = target: GlcA3S(b1-3)Gal(b1-4)GlcNAc(b1-3)Gal(b1-4)Glc
# How it was run: as §1
# [21] = target: GlcNAc(a1-4)Gal(b1-4)GlcNAc
# How it was run: as §1
binder,measurement,setting,value
B1,glycan array binding signal (z-score),[1],-0.257
same,glycan array binding signal (z-score),[2],-0.193
same,glycan array binding signal (z-score),[3],-0.189
same,glycan array binding signal (z-score),[4],-0.001
same,glycan array binding signal (z-score),[5],0.002
same,glycan array binding signal (z-score),[6],-0.583
same,glycan array binding signal (z-score),Fuc(a1-2)GlcNAc,8.41
same,glycan array binding signal (z-score),[7],0.046
same,glycan array binding signal (z-score),[8],-0.037
same,glycan array binding signal (z-score),Gal(a1-3)Gal(b1-4)GlcNAc,-0.169
same,glycan array binding signal (z-score),Gal(a1-6)Glc,-0.097
same,glycan array binding signal (z-score),[9],-0.279
same,glycan array binding signal (z-score),[10],0.237
same,glycan array binding signal (z-score),[11],0.164
same,glycan array binding signal (z-score),[12],-0.081
same,glycan array binding signal (z-score),[13],-0.238
same,glycan array binding signal (z-score),[14],-0.168
same,glycan array binding signal (z-score),[15],-0.123
same,glycan array binding signal (z-score),[16],1.43
same,glycan array binding signal (z-score),Gal3S(b1-4)Glc,-0.117
same,glycan array binding signal (z-score),[17],-0.194
same,glycan array binding signal (z-score),[18],-0.154
same,glycan array binding signal (z-score),Gal3S6S(b1-4)GlcNAc6S,-0.044
same,glycan array binding signal (z-score),Gal6S(b1-4)GlcNAc6S,-0.292
same,glycan array binding signal (z-score),GalNAc(b1-3)GalNAc,-0.16
same,glycan array binding signal (z-score),GalNAc(b1-4)Gal(b1-4)Glc,-0.076
same,glycan array binding signal (z-score),GalNAc(b1-4)GlcNAc,1.89
same,glycan array binding signal (z-score),[19],3.34
same,glycan array binding signal (z-score),[20],-0.136
same,glycan array binding signal (z-score),[21],2.3
